Molecules are shown by their SMILES. Out of some 350,000 compounds screened, about 600 (0.17%) were called active. The list comes from a sample in which actives are over-represented; it also holds similar structures and randomly drawn compounds. Values without a mark were called inactive.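 How the source made its calls: active means every replicate shows inhibition of at least 40%; inconclusive means mean inhibition at least 40% but some replicate below; inactive means the rest.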

The experiment is described as follows: compounds lowering acetylated PGC1a in cells – cell-based, U2OS, AlphaScreen, inhibitor mode, primary screen (AID 651687).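 Further: 0% = neutral control wells and 100% = positive control wells.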 The conditions noted are these: U2OS PGC1a acetylation, AlphaScreen anti-acetyl-lysine; at 15.6 µM; hits give high values; with virally co-expressed GCN5 acetyltransferase.
On to `CCCN1C[C@@H](C)[C@H](OC)CN(C)C(=O)c2cc(NC(=O)CC)ccc2OC[C@@H]1C`, for which the inhibition was 3.35%.
Then `CCC(=O)N(C)C[C@H]1Oc2ncc(-c3ccc(C#N)cc3)cc2C(=O)N([C@@H](C)CO)C[C@H]1C`, with -11.3%; and `Cc1cc(C(=O)Nc2cccc3c2O[C@@H](CN(C)S(=O)(=O)c2ccc(F)cc2)[C@@H](C)CN([C@H](C)CO)C3=O)n(C)n1`, with 4.7%.
In the case of `COc1ccc(NC(=O)/C(Cl)=C(/Cl)S(=O)Cc2ccc(C)cc2)cn1` (centres undefined) it was 69.3% (active).
Regarding `Cc1nc(=O)c(-c2ccccc2)c(C)n1-c1ccc(Br)cc1`, the inhibition is -2.67%.
With `COc1ccc2c3c([nH]c2c1)[C@H](CO)N(Cc1ccccc1OC)CC31CCN(S(=O)(=O)c2ccccc2)CC1`, the inhibition is 8.15%.
As for `COc1ccc(NC(=O)Nc2ccc3c(c2)C(=O)N([C@@H](C)CO)C[C@H](C)[C@@H](CN(C)S(=O)(=O)c2ccc(Cl)cc2)O3)cc1`, the inhibition is -2.11%.
On to `COCC(=O)Nc1ccc2c(c1)OC[C@@H](C)N(Cc1cocn1)C[C@@H](C)[C@@H](OC)CN(C)C2=O`, for which the inhibition was 11.7%.
Turning to `NC(=NC(=O)c1ccccc1)N1CCOCC1`, the inhibition is 84.1% (active).
As to `CCNC(=O)C[C@@H]1CC[C@@H]2[C@H](COc3ccc(NC(=O)Nc4cccc(C)c4)cc3C(=O)N2C)O1`, the inhibition is 0.938%.
Then `C[C@@H](NC(=O)C[C@@H]1CC[C@@H]2[C@H](COC[C@@H](O)CN2C(=O)Nc2cccc(F)c2)O1)c1ccccc1`, with 0.238%; and `COc1ccc(NS(=O)(=O)c2ccc(F)cc2F)cn1`, with 0.335%.
For the compound `C[C@@H]1CN([C@@H](C)CO)C(=O)c2cc(NS(C)(=O)=O)ccc2O[C@H]1CN(C)C(=O)Nc1ccc(F)cc1`, the inhibition is 0.678%.
In the case of `O=C(C[C@@H]1CC[C@H](NC(=O)Nc2ccc3c(c2)OCO3)[C@H](CO)O1)NCc1ccccc1` it was 2.06%.
Regarding `C[C@@H]1CN([C@@H](C)CO)S(=O)(=O)c2ccc(-c3cccc(F)c3)cc2O[C@@H]1CN(C)S(=O)(=O)c1ccccc1`, the inhibition is 5.85%.
Consider `CCC(=O)N1CC(=O)N2[C@@H](CO)[C@H](c3ccc(C#CCC(C)C)cc3)[C@@H]2C1`, for which the inhibition was -4.62%.
For `Cc1noc(C)c1S(=O)(=O)Nc1ccc2c(c1)CC(=O)N([C@@H](C)CO)C[C@H](C)[C@H](CN(C)S(=O)(=O)c1ccc(Cl)cc1)O2`, the inhibition was 10.3%.
Then `Cc1ccccc1-c1ccc([C@H]2[C@@H](CO)N3C(=O)CN(C(=O)c4ccncc4)C[C@H]23)cc1`, with -5.89%; and `COc1ccc(-c2ccc3c(c2)[C@@H]2[C@@H](CCN2C(=O)c2cccc(F)c2)[C@H](CO)N3)cc1`, with 6.58%.

The values above are taken from PubChem BioAssay AID651687 (Broad Institute, 2012).
